Measurements: PubChem BioAssay (Tox21)
Inconclusive results are not listed. Values without a mark were called inactive. Calls of active or inactive are those of the source. Unless noted, calls come from the whole dose curve; as a rule, active = well fitted cell-killing curve with a large enough effect in the repeat runs; inconclusive = weak or mixed curves, or effect the other way; inactive = no such curve, though single readings can be large or run the other way.

Test: qHTS assay for small molecule agonists of the antioxidant response element (ARE) signaling pathway - cell viability counter screen (AID 743203; calls by dose curve; note: nearly all actives have a fitted effect of over 55% in size)
Details: ARE-bla HepG2 viability, CellTiter-Glo luminescence, 16 h; series mostly up to 73.3 µM
How it was run: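 Cytotoxicity was tested in parallel with the ARE reporter screen. ARE-bla HepG2 cells were exposed to compounds for 16 hrs, and viability was taken from CellTiter-Glo luminescence.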
% is set by controls: 0 for no effect and ±100 for the full control effect.

Row | Structure (SMILES) | outcome
1 | NC1CCN(c2cccc(Cl)n2)CC1 | inactive
2 | CC(C)CCOC(=O)CC(C)C | inactive
3 | CC1CCN(CCCC(=O)c2ccc(F)cc2)CC1 | inactive
4 | CC(C)(O)C(=O)c1ccc(OCCO)cc1 | inactive
5 | CC(C)=CC(=O)O | inactive
6 | Nc1cc(N)cc(C(=O)O)c1 | inactive
7 | CC(=O)CCc1ccc(O)cc1 | inactive
8 | Nc1ccn(C2CO[C@H](CO)O2)c(=O)n1 (stereo not given in full) | inactive
9 | O=C(O)/C=C/c1ccc(/C=C/C(=O)O)cc1 | inactive
10 | O=C(O)/C=C/c1ccc(Cn2ccnc2)cc1 | inactive
11 | CC12CCC(CC1=O)C2(C)C (stereo not given) | inactive
12 | OC[C@H]1O[C@@H]2O[C@H]3[C@H](O)[C@@H](O)[C@@H](O[C@H]4[C@H](O)[C@@H](O)[C@@H](O[C@H]5[C@H](O)[C@@H](O)[C@@H](O[C@H]6[C@H](O)[C@@H](O)[C@@H](O[C@H]7[C@H](O)[C@@H](O)[C@@H](O[C@H]8[C@H](O)[C@@H](O)[C@@H](O[C@H]9[C@H](O)[C@@H](O)[C@@H](O[C@H]1[C@H](O)[C@H]2O)O[C@@H]9CO)O[C@@H]8CO)O[C@@H]7CO)O[C@@H]6CO)O[C@@H]5CO)O[C@@H]4CO)O[C@@H]3CO | inactive
13 | NC(CS)C(=O)O (stereo not given) | inactive
14 | C1=C\CC/C=C\CC/C=C\CC/1 | inactive

Test: qHTS assay for small molecule activators of the heat shock response signaling pathway - cell viability counter screen (AID 743209); note: nearly all actives have a fitted effect of over 50% in size
Details: HSE-bla HeLa viability, CellTiter-Glo luminescence, 5 h; series mostly up to 62.6 µM
How it was run: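 Cytotoxicity counter screen run in parallel with the HSE beta-lactamase reporter, using the same wells. HeLa HSE-bla cells received compound for 5 h at 37 C; ATP-based CellTiter-Glo luminescence was measured after 30 min at room temperature.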

Row | Structure (SMILES) | outcome | activity change, negative = cytotoxicity
15 | c1cc(CN2CCCCC2)cc(OCCCNc2nc3ccccc3s2)c1 | inactive | 
16 | CC(C=O)Cc1ccc(C(C)C)cc1 (stereo not given) | inactive | 
17 | Cc1nccn1CC1CCc2c(c3ccccc3n2C)C1=O (stereo not given) | inactive | 
18 | CC(C)(O)Cc1ccccc1 | inactive | 
19 | CCOC(=O)[C@H](CCc1ccccc1)N[C@@H](C)C(=O)N1CCC[C@H]1C(=O)O | inactive | 
20 | COc1nc(C)nc(N)n1 | inactive | 
21 | C=C[Si](OC)(OC)OC | inactive | 
22 | CC/C=C\C#N | inactive | 
23 | COC(=O)CCCCCCCCC(=O)OC | inactive | 
24 | CCC(=O)/C=C/c1ccc(OC)cc1 | inactive | 
25 | NC(=O)c1ncn([C@@H]2O[C@H](CO)[C@@H](O)[C@H]2O)c1O | inactive | 
26 | CC(C)(C)CC(C)(C)N | inactive | 
27 | CC(=O)c1ccc(C)cc1 | inactive | 
28 | Cc1cc(C)cc(OCC2CNC(=O)O2)c1 (stereo not given) | inactive | 
29 | NCC[C@H](O)C(=O)N[C@@H]1C[C@H](N)[C@@H](O[C@H]2O[C@H](CN)[C@@H](O)[C@H](O)[C@H]2O)[C@H](O)[C@H]1O[C@H]1O[C@H](CO)[C@@H](O)[C@H](N)[C@H]1O |  | -14.9% [at 0.55 µM]
30 | Nc1ccc2cc(S(=O)(=O)O)ccc2c1 | inactive | 

Row | Structure (SMILES) | outcome | activity change, negative = cytotoxicity
31 | CN1[C@@H]2CC[C@H]1CC(NC(=O)n1c(=O)[nH]c3ccccc31)C2 (stereo not given in full) | inactive | 
32 | CC(C)c1cccc(C(C)C)c1N | inactive | 
33 | CCC(=O)Nc1cccc(N)c1 | inactive | 
34 | Cn1ccc2cc3c(cc21)CCN3C(=O)Nc1cccnc1 | inactive | 
35 | NC1CCN(c2cccc(Cl)n2)CC1 | inactive | 
36 | CC(C)CCOC(=O)CC(C)C | inactive | 
37 | CC1CCN(CCCC(=O)c2ccc(F)cc2)CC1 | inactive | 
38 | CC(C)(O)C(=O)c1ccc(OCCO)cc1 | inactive | 
39 | CC(C)=CC(=O)O | inactive | 
40 | CC(=O)CCc1ccc(O)cc1 | inactive | 
41 | Nc1ccn(C2CO[C@H](CO)O2)c(=O)n1 (stereo not given in full) | inactive | 
42 | O=C(O)/C=C/c1ccc(Cn2ccnc2)cc1 | inactive | 
43 | OC[C@H]1O[C@@H]2O[C@H]3[C@H](O)[C@@H](O)[C@@H](O[C@H]4[C@H](O)[C@@H](O)[C@@H](O[C@H]5[C@H](O)[C@@H](O)[C@@H](O[C@H]6[C@H](O)[C@@H](O)[C@@H](O[C@H]7[C@H](O)[C@@H](O)[C@@H](O[C@H]8[C@H](O)[C@@H](O)[C@@H](O[C@H]9[C@H](O)[C@@H](O)[C@@H](O[C@H]1[C@H](O)[C@H]2O)O[C@@H]9CO)O[C@@H]8CO)O[C@@H]7CO)O[C@@H]6CO)O[C@@H]5CO)O[C@@H]4CO)O[C@@H]3CO | inactive | 
44 | NC(CS)C(=O)O (stereo not given) | inactive | 
45 | C1=C\CC/C=C\CC/C=C\CC/1 | inactive | 

Test: qHTS assay for small molecule activators of the heat shock response signaling pathway (AID 743210; active = well fitted activation curve with a large enough effect in the signal ratio in the repeat runs, with a control signal flat, not every such curve was filed as active; the % refers to the signal ratio;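 note: HeLa cells with beta-lactamase reporter driven by heat shock elements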)
Details: HeLa HSE-bla reporter, beta-lactamase ratio, 5 h; series mostly up to 62.6 µM
How it was run: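 Activation of heat shock element-controlled beta-lactamase expression is measured in HeLa cells by LiveBLAzer FRET fluorescence, with compound exposure lasting 5 h at 37 C and substrate loading 2.5 h at room temperature.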

Row | Structure (SMILES) | outcome | activation
46 | c1cc(CN2CCCCC2)cc(OCCCNc2nc3ccccc3s2)c1 | inactive | 
47 | CC(C=O)Cc1ccc(C(C)C)cc1 (stereo not given) | inactive | 
48 | Cc1nccn1CC1CCc2c(c3ccccc3n2C)C1=O (stereo not given) | inactive | 
49 | CC(C)(O)Cc1ccccc1 | inactive | 
50 | CCOC(=O)[C@H](CCc1ccccc1)N[C@@H](C)C(=O)N1CCC[C@H]1C(=O)O | inactive | 
51 | COc1nc(C)nc(N)n1 | inactive | 
52 | C=C[Si](OC)(OC)OC | inactive | 
53 | COC(=O)CCCCCCCCC(=O)OC | inactive | 
54 | CCC(=O)/C=C/c1ccc(OC)cc1 | inactive | 
55 | CN(C)CCOC(c1ccc(Cl)cc1)c1ccccn1 (stereo not given) | inactive | 
56 | CC(C)(C)CC(C)(C)N | inactive | 
57 | CC(=O)c1ccc(C)cc1 | inactive | 
58 | Cc1cc(C)cc(OCC2CNC(=O)O2)c1 (stereo not given) | inactive | 
59 | NCC[C@H](O)C(=O)N[C@@H]1C[C@H](N)[C@@H](O[C@H]2O[C@H](CN)[C@@H](O)[C@H](O)[C@H]2O)[C@H](O)[C@H]1O[C@H]1O[C@H](CO)[C@@H](O)[C@H](N)[C@H]1O |  | 0.848% [at 0.55 µM]
60 | Nc1ccc2cc(S(=O)(=O)O)ccc2c1 | inactive | 
61 | CN1[C@@H]2CC[C@H]1CC(NC(=O)n1c(=O)[nH]c3ccccc31)C2 (stereo not given in full) | inactive | 
62 | Cc1onc(-c2ccccc2)c1-c1ccc(S(N)(=O)=O)cc1 | inactive | 
63 | CC(C)c1cccc(C(C)C)c1N | inactive | 
64 | CCC(=O)Nc1cccc(N)c1 | inactive | 
65 | Cn1ccc2cc3c(cc21)CCN3C(=O)Nc1cccnc1 | inactive | 
66 | NC1CCN(c2cccc(Cl)n2)CC1 | inactive | 
67 | CC(C)CCOC(=O)CC(C)C | inactive | 
68 | CC1CCN(CCCC(=O)c2ccc(F)cc2)CC1 | inactive | 
69 | Nc1cc(N)cc(C(=O)O)c1 | inactive | 
70 | CC(=O)CCc1ccc(O)cc1 | inactive | 
71 | O=C(O)/C=C/c1ccc(/C=C/C(=O)O)cc1 | inactive | 
72 | O=C(O)/C=C/c1ccc(Cn2ccnc2)cc1 | inactive | 
73 | CC12CCC(CC1=O)C2(C)C (stereo not given) | inactive | 
74 | OC[C@H]1O[C@@H]2O[C@H]3[C@H](O)[C@@H](O)[C@@H](O[C@H]4[C@H](O)[C@@H](O)[C@@H](O[C@H]5[C@H](O)[C@@H](O)[C@@H](O[C@H]6[C@H](O)[C@@H](O)[C@@H](O[C@H]7[C@H](O)[C@@H](O)[C@@H](O[C@H]8[C@H](O)[C@@H](O)[C@@H](O[C@H]9[C@H](O)[C@@H](O)[C@@H](O[C@H]1[C@H](O)[C@H]2O)O[C@@H]9CO)O[C@@H]8CO)O[C@@H]7CO)O[C@@H]6CO)O[C@@H]5CO)O[C@@H]4CO)O[C@@H]3CO | inactive | 
75 | NC(CS)C(=O)O (stereo not given) | inactive | 
